From PubChem
An excerpt weighted towards active compounds, which were near 4% of everything screened.
PAX8 inh HTS: inhibitors of PAX8 transcriptional activity in RMG-I cells. RMG-I TPO-luciferase reporter, SteadyGlo, 24 h. inhibition, % at 12.6 µM. 360,000 compounds, 1.2% hits;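 active = mean replicate inhibition at least 60% with every replicate also reaching 60%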;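 note: luciferase light reporting Pax8 driven TPO promoter activity; plate controls were median of neutral control wells for no effect and mitoxantrone controls for full effect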
Shn3 3UTR inh: inhibitors of Schnurri-3 3'UTR reporter in osteoblasts; Clone20 osteoblast Shn3 3'UTR firefly luciferase, 24 h; inhibition, % at 12.5 µM; 360,000 compounds, 0.52% hits;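 active = mean inhibition of at least 75% with every replicate also reaching 75%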;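 note: 0% = median of neutral control wells and 100% = pilot-screen positive control compound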
Mdm2 MdmX PPI: human Mdm2/MdmX binding inhibition; O15151+Q00987; SaOS-2 split-luciferase Mdm2/MdmX complementation, luminescence; inhibition, % at 8 µM; 330,000 compounds, 3% hits; AID 485346;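 active = inhibition of at least 50% at 8 µM in the primary screen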
Target sequence (O15151 whole entry, looked up): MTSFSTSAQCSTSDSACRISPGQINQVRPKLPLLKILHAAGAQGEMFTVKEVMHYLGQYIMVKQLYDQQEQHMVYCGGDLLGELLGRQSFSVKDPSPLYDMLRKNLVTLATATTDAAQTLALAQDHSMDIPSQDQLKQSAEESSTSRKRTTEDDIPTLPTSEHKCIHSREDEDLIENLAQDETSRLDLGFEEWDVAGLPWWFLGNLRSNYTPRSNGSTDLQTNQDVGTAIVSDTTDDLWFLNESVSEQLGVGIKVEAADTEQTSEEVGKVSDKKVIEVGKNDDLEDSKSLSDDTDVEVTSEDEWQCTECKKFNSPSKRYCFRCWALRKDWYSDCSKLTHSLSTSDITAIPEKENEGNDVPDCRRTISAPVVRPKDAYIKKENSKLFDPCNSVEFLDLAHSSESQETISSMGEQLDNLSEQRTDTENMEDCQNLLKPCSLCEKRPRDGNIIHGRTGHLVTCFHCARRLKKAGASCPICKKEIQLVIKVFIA
Target sequence (Q00987 whole entry, looked up): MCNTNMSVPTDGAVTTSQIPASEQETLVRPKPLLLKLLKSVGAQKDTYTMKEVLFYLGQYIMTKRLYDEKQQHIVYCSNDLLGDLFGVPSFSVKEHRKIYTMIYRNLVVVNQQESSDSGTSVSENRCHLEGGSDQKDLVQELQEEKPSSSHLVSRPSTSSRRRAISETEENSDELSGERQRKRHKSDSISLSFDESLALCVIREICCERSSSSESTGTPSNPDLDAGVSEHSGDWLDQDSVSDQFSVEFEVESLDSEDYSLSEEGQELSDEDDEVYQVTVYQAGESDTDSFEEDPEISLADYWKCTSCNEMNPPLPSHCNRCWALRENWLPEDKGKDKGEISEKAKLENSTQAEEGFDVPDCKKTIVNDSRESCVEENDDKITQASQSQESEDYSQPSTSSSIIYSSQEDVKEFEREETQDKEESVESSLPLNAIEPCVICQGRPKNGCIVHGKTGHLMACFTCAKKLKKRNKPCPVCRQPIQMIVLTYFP
CSC inhib: cancer stem cell inhibition; inhibition, % at 7.5 µM; 300,000 compounds, 1.1% hits; AID 2717; cancer stem cell-like cells viability, luminescence; in the data active = inhibition above about 75%; tested in HMLE shEcad cells
Beta cell apopt: beta cell apoptosis inhibition; INS-1E cytokine-induced death, ATP luminescence, 48 h; percent of positive-control rescue, neutral wells zero; protection from apoptosis, % (concentration not given with the values); 300,000 compounds, 0.8% hits; AID 435005;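 active = Every replicate reaches about 75%, or at least half do and their mean reaches it too, limit read from the data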;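 note: 0% = cytokine-treated negative control wells and 100% = positive control rescue; higher means more ATP so stronger rescue from cytokine killing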
Gli-Sufu block: blocks Gli-Sufu signaling in a luciferase reporter | 340,000 compounds, 0.74% hits | inhibition, % at 5 µM | Sufu-KO-LIGHT fibroblasts, Gli luciferase reporter luminescence;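 active = inhibition above about 55%, limit read from the data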;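 note: 0% = DMSO-treated cells and 100% = wells with medium but no cells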
Mdm2-MdmX conf: human Mdm2/MdmX binding inhibition, confirmed; shares compounds with Mdm2 MdmX PPI; luminescent assay; inhibition, % at 8 µM; 10,000 compounds, 55% hits; AID 489028; in the data active = inhibition above about 40%
FLuc counter: inhibits full-length luciferase, flagging false Mdm2/MdmX hits; shares compounds with Mdm2 MdmX PPI; SaOS-2 full-length luciferase counterscreen, luminescence; inhibition, % at 8 µM; 6,200 compounds, 77% hits;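 active = mean inhibition at 8 µM reaching about 37%, which flags the compound as non-specific, limit read from the data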;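 note: p53-null SaOS-2 cells with luciferase driven by a doxycycline-inducible promoter; compound on cells about two nights before reading with doxycycline added after day one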
Numbers without * were called inactive; ? = inconclusive; . = no result given.

SMILES	PAX8 inh HTS	Shn3 3UTR inh	Mdm2 MdmX PPI	CSC inhib	Beta cell apopt	Gli-Sufu block	Mdm2-MdmX conf	FLuc counter
C[C@@H]1CCCCO[C@H](CN(C)Cc2ccc(Cl)c(Cl)c2)[C@@H](C)CN([C@H](C)CO)C(=O)c2cc(NS(=O)(=O)c3ccc(F)cc3)ccc2O1	20.6	.	.	.	.	.	.	.
CCOc1ccc(S(=O)(=O)NCc2cccnc2)cc1NC(=O)c1ccccc1F	12.7	12.2	58.9*	12.7	-0.4	3.4	57.1*	52.9*
COC(=O)[C@]1(Cc2ccccc2)N[C@H](CN(C)C(=O)Nc2ccc(C(F)(F)F)cc2)[C@@H]2C(=O)N(Cc3ccccc3)C(=O)[C@@H]21	25.4	2.5	70.1*	.	6.5	-6.5	42.5*	65.2*
Cc1cc(C)cc(C(=O)Nc2ccc(NC(=O)Cc3ccccc3)cc2)c1	20.0	11.5	52.5*	9.4	26.3	10.4	10.1	.
O=S(=O)(c1ccc(OCC2CO2)cc1)c1ccc(OCC2CO2)cc1 (stereo unspecified)	-2.5	-8.2	87.2*	14.9	25.5	-4.8	33.8	.
COc1cc(/C=N/NC(=O)c2cncc(Br)c2)cc([N+](=O)[O-])c1O	15.4	-12.3	55.6*	10.7	-2.8	-1.1	49.9*	47.5*
N/C(Cc1ccc([N+](=O)[O-])cc1)=N\OC(=O)c1ccc2ccccc2c1	.	-1.8	87.7*	0.9	0.4	3.6	39.7	61.1*
CC(C)CC#Cc1ccc2c(c1)O[C@@H](CN(C)S(C)(=O)=O)[C@H](C)CN([C@@H](C)CO)S2(=O)=O	6.6	.	.	.	.	.	.	.
O=C(Nc1cccc2ccccc12)NC1Cc2ccccc2C1	-12.3	-5.7	78.8*	2.2	-8.9	0.1	3.4	.
C(=C\c1ccc(C2[C@@H]3CN(Cc4cccnc4)C[C@H]2N3)cc1)/c1ccccc1 (stereo partly specified)	-33.6	.	.	.	.	.	.	.
COC(=O)C[C@@H]1CC[C@H]2[C@H](COc3ccc(NC(=O)NC(C)C)cc3C(=O)N2C)O1	5.3	.	.	.	.	.	.	.
CC(=O)[C@]12O[C@@]3(COC[C@H](c4ccccc4)N3C1=O)[C@H]1C(=O)N(c3ccccc3)C(=O)[C@H]12	-7.9	.	.	.	.	.	.	.
O=C(Nc1cc(Cl)cc(Cl)c1)Nc1cnccn1	-9.8	12.6	75.4*	26.2	47.1	-2.5	29.6	.
CC(=O)n1c2c(c3ccccc31)OC(N)=C(C#N)C2c1ccc(C(C)C)cc1 (stereo unspecified)	.	-47.7	59.0*	12.4	-13.0	9.6	65.5*	130.6*
CN1CCN(c2ncnc3scc(-c4ccccc4Cl)c23)CC1	-6.8	17.4	70.3*	-14.0	-21.1	-10.2	78.7*	28.7
O=C(C[C@H]1C[C@H](C(=O)N2CCCCC2)[C@@]2(CCc3ccccc3)c3[nH]c4ccc(Cl)cc4c3CCN2C1=O)NCCC1=CCCCC1	-17.2	58.4	77.4*	.	.	3.3	25.4	.
O=C(NC(=S)Nc1nc(-c2ccc([N+](=O)[O-])cc2)cs1)c1ccco1	-40.0	-27.2	55.0*	4.9	19.6	-27.6	27.6	.
COc1cccc(NC(=O)N2C[C@H](O)COC[C@@H]3O[C@@H](CC(=O)N(C)C)CC[C@H]32)c1	-5.9	.	.	.	.	.	.	.
O=[N+]([O-])c1ccccc1N=Nc1ccc(O)cc1O	-66.6	-36.6	.	.	.	-9.6	.	.
Cc1ccc(C(C(=O)NCc2ccccc2)N(Cc2cccs2)C(=O)c2ccc3c(c2)OCCO3)cc1 (stereo unspecified)	44.8	44.8	78.7*	44.5	7.8	31.0	77.7*	69.2*
Cc1cc(C)cc(OCC(=O)Nc2nc(-c3cccnc3)cs2)c1	2.8	26.8	78.0*	-11.4	-2.0	4.6	31.4	.
CCC(=O)N1CC[C@@H]2[C@H](CO)Nc3ccc(C#Cc4cccnc4)cc3[C@@H]21	-1.8	.	.	.	.	.	.	.
N#CCCCSc1nnc(CSc2nc3ccccc3s2)n1-c1ccccc1	.	15.9	8.4	-7.2	1.1	-0.8	.	.
Cc1ccc2nc(NC(=O)c3ccc(-c4nc5ccccc5s4)s3)sc2c1	-25.0	-14.6	98.3*	14.4	15.1	7.6	46.2*	83.9*
CCOc1ccc(-c2c(=O)n(OCc3ccccn3)c3ccccc3[n+]2[O-])cc1	-13.4	-5.1	-26.6	-6.4	-6.6	2.0	.	.
SMILES	PAX8 inh HTS	Shn3 3UTR inh	Mdm2 MdmX PPI	CSC inhib	Beta cell apopt	Gli-Sufu block	Mdm2-MdmX conf	FLuc counter
Cc1ccc(NC(=O)CC2S/C(=N/N=C/C=C/c3ccccc3)NC2=O)cc1Cl (stereo unspecified)	33.8	1.7	54.0*	-0.5	-6.8	-4.7	6.8	.
CNC[C@@H]1OCCCC[C@@H](C)Oc2ccc(NS(=O)(=O)c3ccccc3)cc2C(=O)N([C@@H](C)CO)C[C@@H]1C	-5.5	.	.	.	.	.	.	.
CCCn1c2ccccc2c2cnn(CC(=O)NC3CCC(C)CC3)c(=O)c21 (stereo unspecified)	4.8	-4.1	26.5	-17.7	0.6	3.4	.	.
CC(C)C#Cc1ccc([C@H]2[C@@H](CO)N3CCCCN(CC4CC4)C[C@@H]23)cc1	-10.7	.	.	.	.	.	.	.
CC(C)NC(=O)Nc1ccc2c(c1)C(=O)N([C@@H](C)CO)C[C@@H](C)[C@@H](CN(C)C(=O)CCCN(C)C)OCCCC[C@@H](C)O2	-8.9	.	.	.	.	.	.	.
Cc1ccc(C(=O)c2cc([N+](=O)[O-])ccc2N2CCOCC2)cc1C	18.5	-15.2	51.4*	66.6	-3.7	18.4	61.5*	60.4*
Cc1ccc(N2C(=O)N3[C@H](c4ccc(F)cc4)[C@@H]4C(=O)N(C5CCCCC5)C(=O)[C@@H]4[C@]3(Cc3ccccc3)C2=O)cc1	17.4	7.7	60.9*	-13.6	.	7.4	70.0*	57.3*
CO[C@@H]1CN(C)C(=O)c2cc(NC(=O)NC(C)C)ccc2OC[C@H](C)N(CC2CC2)C[C@H]1C	-2.5	.	.	.	.	.	.	.
Cc1nnc(N2C(=O)c3cccc4c([N+](=O)[O-])ccc(c34)C2=O)s1	18.0	22.4	60.8*	51.2	0.5	2.0	37.5	.
C[C@@H]1CN([C@H](C)CO)C(=O)c2cc(N(C)C)ccc2O[C@@H](C)CCCCO[C@@H]1CN(C)C(=O)CCC(F)(F)F	11.2	.	.	.	.	.	.	.
C[C@H](CO)N1C[C@H](C)[C@@H](CN(C)Cc2ccc(-c3ccccc3)cc2)Oc2ccc(NC(=O)Cn3cnnn3)cc2CC1=O	22.0	.	.	.	.	.	.	.
Clc1ccc(OCCCNCc2ccccc2)c(Br)c1	.	-16.2	65.3*	-1.7	17.4	9.1	24.4	.
Cc1cccc(OCC(=O)NC(C)C(=O)N/N=C/c2c(OCc3ccccc3)ccc3ccccc23)c1 (stereo unspecified)	.	1.8	76.1*	.	5.4	-22.2	36.5	69.2*
Cn1nnnc1Sc1ncnc2scc(Br)c12	56.1	97.0*	98.6*	?	-4.7	4.3	32.1	.
COc1ccc(NC(=O)Cn2nnc(C(=O)NCc3ccc(C)cc3)c2N)cc1Cl	-1.3	5.4	53.2*	-14.4	.	-5.5	31.9	.
O=C(C[C@H]1C[C@H]2c3cc(NC(=O)C4CCOCC4)ccc3O[C@H]2[C@H](CO)O1)NC1CCCC1	2.4	.	.	.	.	.	.	.
